“And” between values parts separate entries of the source, which are not always exact repeats. Equal entries are not always repeated. Records with an inconclusive call do not appear. A call without a number means that no potency is given here. A structure can be active in one record and inactive in another. The source made the active and inactive calls. Unless noted, calls follow the shape of the dose curve; as a rule, active = well fitted curve in the direction sought with a large enough effect in the repeat runs; inconclusive = weak or mixed curves; inactive = no such curve, though single readings can be large; an effect the other way counts as inactive or inconclusive.
Key:
[1] = qHTS assay to identify small molecule antagonists of the estrogen receptor beta (ER-beta) signaling pathway - cell viability counter screen (AID 1259382); also: nearly all actives have a fitted effect of over 55% in size; also: potency is read from the fitted curve at half-maximal effect
In short: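 Cells: ER-beta-UAS-bla HEK293T, 2,000/well, 2% CS-FBS, 6 hr settle. Cpd + E2 (1nM final), 16 hr, 37C/5% CO2. Bla FRET substrate 2 hr RT, then CellTiter-Glo 30 min RT, luminescence.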

[2] = qHTS assay to identify small molecule agonists or antagonists of the thyroid stimulating hormone receptor (TSHR) signaling pathway - wild type cell line counter screen (AID 1259384; calls by dose curve)
In short: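 Counter screen in untransfected Hek293: compounds (15-point titration, triplicate) plus phosphodiesterase inhibitor Ro20-1724 added after 18 h plating; 30 min RT. Intracellular cAMP via competitive d2/cryptate immunoassay, 1 h incubation.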

[3] = target: Progesterone receptor (Homo sapiens) (UniProt P06401); assay: qHTS assay to identify small molecule agonists of the progesterone receptor (PR) signaling pathway (AID 1346784; calls by dose curve; also: nearly all actives have a fitted effect of over 30% in size; also: potency is read from the fitted curve at half-maximal effect)
Sequence of Progesterone receptor (Homo sapiens) (P06401 whole entry, looked up): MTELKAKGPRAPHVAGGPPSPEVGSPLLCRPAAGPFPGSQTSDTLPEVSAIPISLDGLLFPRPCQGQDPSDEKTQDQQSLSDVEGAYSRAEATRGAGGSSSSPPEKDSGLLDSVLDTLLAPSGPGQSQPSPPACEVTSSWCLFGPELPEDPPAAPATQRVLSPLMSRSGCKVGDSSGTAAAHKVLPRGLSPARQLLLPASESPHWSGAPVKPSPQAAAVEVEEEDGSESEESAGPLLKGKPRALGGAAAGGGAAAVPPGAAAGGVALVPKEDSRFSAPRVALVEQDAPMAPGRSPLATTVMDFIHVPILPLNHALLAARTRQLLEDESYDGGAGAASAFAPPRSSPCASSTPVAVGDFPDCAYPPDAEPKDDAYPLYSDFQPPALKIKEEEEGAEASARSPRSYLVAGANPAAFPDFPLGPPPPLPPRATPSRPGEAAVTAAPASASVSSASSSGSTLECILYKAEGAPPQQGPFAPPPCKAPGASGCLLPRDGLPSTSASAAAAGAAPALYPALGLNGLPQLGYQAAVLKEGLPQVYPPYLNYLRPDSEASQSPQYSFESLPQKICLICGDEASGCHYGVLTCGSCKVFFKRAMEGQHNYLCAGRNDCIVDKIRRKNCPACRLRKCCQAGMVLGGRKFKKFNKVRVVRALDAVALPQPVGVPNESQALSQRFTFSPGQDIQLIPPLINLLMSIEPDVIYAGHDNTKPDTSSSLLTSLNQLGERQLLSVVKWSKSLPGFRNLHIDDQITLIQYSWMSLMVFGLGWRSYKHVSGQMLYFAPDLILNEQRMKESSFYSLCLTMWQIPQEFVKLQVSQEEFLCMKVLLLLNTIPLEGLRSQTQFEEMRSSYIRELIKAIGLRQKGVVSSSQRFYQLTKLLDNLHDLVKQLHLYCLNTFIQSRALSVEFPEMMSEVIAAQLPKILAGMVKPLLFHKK
In short: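 Beta-lactamase reporter read-out: after 16 hr compound treatment at 37C and a further 2 hr at room temperature with LiveBLAzer B/G FRET substrate, fluorescence was measured in PR-UAS-bla HEK 293T cells grown in 2% charcoal-stripped serum.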

[4] = target: Progesterone receptor (Homo sapiens) (UniProt P06401); assay: qHTS assay to identify small molecule antagonists of the progesterone receptor (PR) signaling pathway (AID 1346795; active = well fitted inhibition curve with a large enough effect in the signal ratio in the repeat runs, not every such curve was filed as active; the % refers to the signal ratio; also: potency is read from the fitted curve at half-maximal effect)
In short: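 Read-out is fluorescence from the LiveBLAzer B/G FRET substrate, cleaved by a UAS-controlled beta-lactamase in PR-UAS-bla HEK293T cells after 16 hr exposure to compound plus 1 nM promegestone (final), followed by 2 hr at room temperature.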

[5] = qHTS assay to identify small molecule antagonists of the progesterone receptor (PR) signaling pathway - cell viability counter screen (AID 1346798);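 also: HEK293T PR-UAS-bla cells stimulated with the agonist R5020; series mostly up to about 92 µM; nearly all actives have a fitted effect of over 50% in size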
In short: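 HEK293T PR-UAS-bla, 2% charcoal-stripped FBS; 4 hr pre-plate; cpd + R5020, 16 h 37C; LiveBLAzer read first; then CellTiter-Glo 30 min RT, luminescence.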

[6] = qHTS assay to identify small molecule antagonists of the TGF-beta/Smad signaling pathway - cell viability counter screen (AID 1346824); also: nearly all actives have a fitted effect of over 50% in size
In short: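 Cytotoxicity counter-screen run in the same wells as the beta-lactamase Smad reporter read: CellTiter-Glo luminescence after 30 min at room temperature. HEK 293T SBE-bla cells had 5 hr compound exposure at 37 C with TGF-beta1 (0.25 ng/mL stock).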

[7] = qHTS assay to identify small molecule agonists of the TGF-beta/Smad signaling pathway - cell viability counter screen (AID 1346829); also: top concentration of the series differs between compounds; nearly all actives have a fitted effect of over 45% in size
In short: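 Same-well cytotoxicity: CellTiter-Glo added after the 2 hr room-temperature beta-lactamase substrate step, luminescence measured 30 min later; cells had 5 hr of compound at 37 C.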

[8] = qHTS assay to identify small molecule agonists of the TGF-beta/Smad signaling pathway (AID 1346859; active = well fitted activation curve with a large enough effect in the signal ratio in the repeat runs, not every such curve was filed as active; the % refers to the signal ratio; also: series mostly up to about 77 µM)
In short: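 SBE-bla HEK 293T, 4,000 cells/well, plated o/n; cpd in DMSO, 5 hr, 37 C/5% CO2; B/G FRET substrate 2 hr RT; ex 405, em 460/530 nm.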

[9] = Human pregnane X receptor (PXR) small molecule agonists, qHTS cell viability counter screen (AID 1346977); also: nearly all actives have a fitted effect of over 50% in size; also: potency is read from the fitted curve at half-maximal effect
In short: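 PXR-Luc HepG2, 2,000 cells/well, 5% charcoal-stripped FBS; 5hr settle; cpd 24hr, 37C/5% CO2; CellTiter-Fluor at 23hr, read 1hr later (fluorescence).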

[10] = Caspase-3/7 induction in HepG2 cells by small molecules, qHTS assay (AID 1346978); also: nearly all actives have a fitted effect of over 15% in size; also: potency is read from the fitted curve at half-maximal effect
In short: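 Caspase-3/7 induction was measured by Caspase-Glo 3/7 luminescence (30 min, room temperature) after a 17 hr compound exposure of wild-type HepG2 cells seeded at 2,000 per well and pre-incubated 5 hr.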

[11] = Caspase-3/7 induction in CHO-K1 cells by small molecules, qHTS cell viability counter screen (AID 1346979); also: nearly all actives have a fitted effect of over 35% in size; also: potency is read from the fitted curve at half-maximal effect
In short: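 Cells (CHO-K1, wild type) are plated at 1,500 per well and incubated 5hr. Test compounds in DMSO are then pinned in, followed by 16hr at 37C and 5% CO2. Viability is read by CellTiter-Fluor fluorescence after 1hr.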

[12] = Caspase-3/7 induction in CHO-K1 cells by small molecules, qHTS assay (AID 1346980); also: nearly all actives have a fitted effect of over 15% in size
In short: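 Luminescent Caspase-Glo 3/7 read (30min, room temperature) quantified apoptosis induction. Cells were wild-type CHO-K1, treated with compound for 17hr at 37 C and 5% CO2.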

[13] = Caspase-3/7 induction in HepG2 cells by small molecules, qHTS cell viability counter screen (AID 1346981); also: nearly all actives have a fitted effect of over 30% in size; also: potency is read from the fitted curve at half-maximal effect
In short: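 HepG2, WT, 2,000 cells/well; 5 hr pre-incubation 37 C/5% CO2; compound pin-transferred from DMSO; 16 hr exposure; CellTiter-Fluor, 1 hr; fluorescence read.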

[14] = qHTS assay to identify small molecule agonists of the estrogen receptor beta (ER-beta) signaling pathway - cell viability counter screen (AID 1259380); also: nearly all actives have a fitted effect of over 30% in size; also: potency is read from the fitted curve at half-maximal effect
In short: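 HEK293T ER-beta-UAS-bla; 2% CS-FBS; 6 hr pre-plate, 16 hr cpd at 37C/5% CO2; LiveBLAzer read first, then CellTiter-Glo 30 min RT, luminescence.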

[15] = qHTS assay to identify small molecule agonists of the estrogen receptor alpha (ER-alpha) signaling pathway in the presence of an antagonist - cell viability counter screen (AID 1259386);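 also: cells exposed to compounds for 22 h at 37 °C before the viability read; nearly all actives have a fitted effect of over 30% in size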; also: potency is read from the fitted curve at half-maximal effect
In short: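 VM7Luc4E2, stripped-serum pre-culture 5 d; 24hr plating; +ICI-182,780 10.0nM final; cpds 15 conc, 22hr, 37C/5% CO2; CellTiter-Fluor added at 21hr, fluorescence 1hr later.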

[16] = qHTS assay to identify small molecule agonists of the progesterone receptor (PR) signaling pathway - cell viability counter screen (AID 1346799; calls by dose curve; also: nearly all actives have a fitted effect of over 45% in size; also: potency is read from the fitted curve at half-maximal effect)
In short: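 Luminescence from CellTiter-Glo, added after the beta-lactamase FRET read in the same wells, gave cytotoxicity in PR-UAS-bla HEK293T cells treated with compounds for 16 hr at 37C.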

[17] = target: Thyrotropin-releasing hormone receptor (Homo sapiens) (UniProt P34981); assay: qHTS assay to identify small molecule antagonists of the thyrotropin-releasing hormone receptor (TRHR) signaling pathway (AID 1346877; active = well fitted inhibition curve with a large enough effect in the repeat runs, not every such curve was filed as active; also: series mostly up to about 51 µM)
Sequence of Thyrotropin-releasing hormone receptor (Homo sapiens) (P34981 whole entry, looked up): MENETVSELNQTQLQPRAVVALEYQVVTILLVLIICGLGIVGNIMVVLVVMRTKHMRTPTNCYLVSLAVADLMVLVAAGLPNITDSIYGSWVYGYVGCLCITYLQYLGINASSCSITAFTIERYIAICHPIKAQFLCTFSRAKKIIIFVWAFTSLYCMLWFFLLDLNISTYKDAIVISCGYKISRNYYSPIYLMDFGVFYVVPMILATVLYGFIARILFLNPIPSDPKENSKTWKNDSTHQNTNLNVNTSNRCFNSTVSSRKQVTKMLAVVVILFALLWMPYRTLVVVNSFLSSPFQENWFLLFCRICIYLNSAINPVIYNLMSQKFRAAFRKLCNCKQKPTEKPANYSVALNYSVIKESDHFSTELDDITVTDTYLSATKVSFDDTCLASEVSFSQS
In short: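 Intracellular calcium fluorescence, read kinetically every second over 3 min, reports TRH-evoked signalling in HEK293 cells carrying TRHR. Test compounds were added 5 min ahead of a 1 nM TRH challenge.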

[18] = target: Thyrotropin-releasing hormone receptor (Homo sapiens) (UniProt P34981); assay: qHTS assay to identify small molecule agonists of the thyrotropin-releasing hormone receptor (TRHR) signaling pathway (AID 1346891; calls by dose curve; also: series mostly up to about 58 µM)
In short: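 Intracellular calcium rise, read as fluorescence every second for 3 min, served as the agonist signal in dye-loaded HEK293 cells expressing TRHR; each compound ran at 15 concentrations in triplicate.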

SMILES | Potency [1] | Potency [2] | Potency [3] | Potency [4] | Potency [5] | Potency [6] | Potency [7] | Potency [8] | Potency [9] | Potency [10] | Potency [11] | Potency [12] | Potency [13] | Potency [14] | Potency [15] | Potency [16] | Potency [17] | Potency [18]
CCCCCCCCn1cc[n+](C)c1 | inactive | inactive | inactive | inactive | inactive | inactive | inactive | inactive | 9.68 µM (active) and 7.76 µM (active) and 8.72 µM (active) | inactive | 54.1 µM (active) and 49 µM (active) and 55 µM (active) | inactive | inactive |  |  |  |  | 
O=S(=O)(O)O | inactive |  |  |  | inactive | inactive | inactive | inactive | inactive | inactive | inactive | inactive | inactive | inactive | inactive | inactive |  | 
CCC[N+]1(C)CCCC1 | inactive |  | inactive | inactive | inactive | inactive | inactive | inactive | inactive | inactive | inactive | inactive | inactive | inactive | inactive | inactive |  | 
COP(=O)(OC)C(O)C(Cl)(Cl)Cl (configuration not stated) | inactive | inactive | inactive |  | inactive | inactive | inactive | inactive | inactive | inactive | inactive | inactive | inactive | inactive | inactive | inactive | inactive | inactive
CCCCCCCCCCCCOS(=O)(=O)O | 54.5 µM (active) and inactive |  | inactive | inactive | inactive | inactive | inactive | inactive | inactive | inactive | inactive | inactive | inactive |  | inactive | inactive and 27.3 µM (active) |  | 
CCCCCCCCCCn1cc[n+](C)c1 | inactive |  | inactive | 31.4 µM (active) and 48.5 µM (active) and 27.3 µM (active) | inactive | inactive | inactive | inactive | 2.76 µM (active) | inactive |  | inactive | inactive | inactive and 2.73 µM (active) |  |  |  | 
O=C(O)c1ccccc1O | inactive |  | inactive | inactive | inactive | inactive | inactive | inactive | inactive | inactive | inactive | inactive | inactive | inactive | inactive | inactive |  | 
O=C(O)CC(O)(CC(=O)O)C(=O)O | inactive |  | inactive and 87.8 nM (active) | inactive | inactive | inactive | inactive | inactive | inactive | inactive | inactive | inactive | inactive | inactive | inactive | inactive | inactive | inactive
CC[n+]1ccccc1 | inactive | inactive | inactive | inactive |  | inactive | inactive | inactive | inactive and 6.06 µM (active) | inactive | inactive and 763 nM (active) | inactive | inactive and 19.2 µM (active) | inactive and 60.6 µM (active) | inactive and 42.9 µM (active) | inactive and 48.2 µM (active) |  | 
CCCCCCCCCCCCn1cc[n+](C)c1 |  |  | inactive | 27.5 µM (active) [middle of 4 runs] |  |  |  | inactive |  | 43.6 µM (active) and inactive |  | inactive | 24.5 µM (active) and inactive |  |  |  |  | 
CCOP(=S)(OCC)Oc1ccc2c(C)c(Cl)c(=O)oc2c1 | inactive | inactive | inactive |  |  | inactive | inactive |  | inactive | inactive | inactive | inactive | inactive | inactive | inactive | inactive | inactive | inactive
CCCC[N+]1(C)CCCC1 | inactive |  | inactive | inactive | inactive | inactive | inactive | inactive | inactive | inactive | inactive | inactive | inactive | inactive | inactive | inactive |  | 
Oc1cccc2cccnc12 | inactive |  | inactive | 4.6 µM (active) and inactive |  | inactive | inactive | inactive |  | 54.8 µM (active) and inactive and 10.6 µM (active) |  | inactive | inactive | 1.38 µM (active) and 1.22 µM (active) and inactive | inactive | 770 nM (active) and inactive |  | 
CNC | inactive |  | inactive | inactive | inactive | inactive | inactive | inactive | inactive | inactive | inactive | inactive | inactive | inactive | inactive | inactive | inactive | inactive
N#CS | inactive |  | inactive | inactive | inactive | inactive | inactive | inactive | inactive | inactive | inactive | inactive | inactive | inactive | inactive | inactive | inactive | inactive
CCCCCCCCCCCCCCCCn1cc[n+](C)c1 | inactive and 61.7 µM (active) and 30.7 µM (active) | inactive | inactive | inactive and 21.7 µM (active) |  |  |  | inactive |  | inactive |  | inactive |  |  | inactive and 55 µM (active) and 21.7 µM (active) | inactive and 61.7 µM (active) and 30.7 µM (active) |  | 
CCCC[n+]1ccccc1C | inactive |  | inactive | inactive | inactive | inactive | inactive | inactive | inactive | inactive | inactive | inactive | inactive | inactive | inactive | inactive |  | 

Reference: PubChem BioAssay (Tox21)
